Assay results as given in PubChem BioAssay AID1117267 (The Scripps Research Institute Molecular Screening Center, 2014).
In all, about 92,000 compounds went through this assay and about 1,200 (1.3%) were called active. The full list was thinned out, with actives kept by preference. Unmarked numbers belong to inactive results.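 Rule for the calls: active = activation above the mean of all tested compounds plus 3 SD (cut at about 9.5% in these data); inactive = the rest.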

Assay: TTR transcription activators in neuroblastoma reporter cells, primary screen, cell-based, luminescence, SH-SY5Y, TTR promoter Gaussia luciferase (AID 1117267);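 note: cells exposed to compounds for one day before reading; 0% = median of all test compound wells on the plate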
Conditions: at 16.7 µM, active compounds read high, 100% = recombinant luciferase protein wells
In the case of `CCCNC(=O)C(=O)Nc1cc2c3c(c1)CCC(=O)N3CCC2`, the activation is reported as 0.51%.
Compound `NC(=O)C1(Nc2ccccc2Cl)CCCC1` has an activation of -2.76%.
`O=C(CCC(=O)c1cccs1)Nc1nc2ccccc2s1` gave an activation of 0.06%.
With `O=C(NC(=O)c1ccccc1N1CCCCC1)Nc1ccc(Br)cc1` the activation was 22.9% (active).
`O=C(Nc1ccc(C(=O)O)cc1)/C(=C\c1ccccc1)NC(=O)c1ccc(Br)cc1` showed an activation of 0.53%.
`COc1ccccc1CC(=O)Nc1ccc(S(=O)(=O)N2CCCC2)cc1` gave an activation of 1%.
For `C#CCOCCOCCOCCNc1nc(N2CCOCC2)nc(N2CCN(C(=O)[C@H](Cc3ccc(O)cc3)n3cc(CCO)nn3)CC2)n1`, the activation was -0.17%.
`CCOC(=O)c1cc(C(=O)Nc2ccc(S(=O)(=O)Nc3ccc(OC)cc3)cc2)nn1C` showed an activation of -1.23%.
In the case of `CC(C)(C)C1CCC(OC(=O)CCC(=O)Nc2ccccc2)CC1` (configuration not stated), the activation is reported as 20.6% (active).
Compound `CCCCCCNS(=O)(=O)c1ccccc1Br` has an activation of -0.76%.
`CSc1sc(C(=O)NNC(=O)c2ccc(Cl)cc2)c2c1C=CCC2` gave an activation of -0.42%.
Work on `O=C(Cn1cnc2ccccc21)Nc1ccccc1-c1ccccc1` yielded an activation of -1.54%.
Compound `N#CCc1c[nH]c2ccc([N+](=O)[O-])cc12` has an activation of 1.86%.
Compound `COc1cc(/C=N/N2CCN(c3ccccc3)CC2)ccc1OC(C)=O` has an activation of 1.16%.
Work on `CCc1ccccc1OCC(=O)Nc1ccc(C)c(S(=O)(=O)N2CCCCCC2)c1` yielded an activation of -2%.
`O=C(CCC(=O)c1cccs1)NC1CCCCCC1` showed an activation of -2.1%.
For `Cc1ccc(SCC(=O)c2sc(-c3ccccc3)nc2C)cc1`, the activation was 4.57%.
In the case of `O=C(COC(=O)c1ccc2ncsc2c1)Nc1ccc(Cl)cc1`, the activation is reported as 1.52%.
With `CCOC(=O)N1CCN(S(=O)(=O)c2ccc(-n3cnnn3)cc2)CC1` the activation was -1.92%.
Work on `Cc1ccc2c(c1)N(CC(=O)N1CCCc3ccccc31)C(=O)C(C)O2` (configuration not stated) yielded an activation of -0.78%.
`COc1ccccc1/C=N/Nc1nc(C)c(C(C)=O)s1` showed an activation of 0.48%.
For `COc1ccc(S(=O)(=O)Nc2ccc(S(=O)(=O)N3CCCCC3)cc2)cc1OC`, the activation was -1.7%.
`C/C(CC(=O)Nc1ccc(Cl)cc1)=N\NC(=O)C(=O)NCCO` gave an activation of -1.14%.
Compound `Cc1nc(N2CCOCC2)sc1C(=O)NN` has an activation of -0.39%.
`COc1ccc(NC(=O)CCC(=O)N2CCN(S(=O)(=O)c3ccc(C)cc3)CC2)c(OC)c1` showed an activation of 2.84%.
With `C=CCN(Cc1nc(-c2cc(OC)c3c(c2)OCO3)oc1C)C1CCS(=O)(=O)C1` (configuration not stated) the activation was -0.47%.
With `COc1ccccc1N1CCN(Cc2nnnn2CCc2ccccc2)CC1` the activation was -0.88%.
For `CCOc1ccc(CN2CCN(Cc3ccon3)CC2CCO)cc1` (configuration not stated), the activation was 7.67%.
Work on `O=C(CN1C(=O)CC(c2ccccc2)S(=O)(=O)c2ccccc21)NC1CCCC1` (configuration not stated) yielded an activation of 4.27%.
For `Cc1nc(-c2ccc(Cl)cc2)sc1C(=O)NN`, the activation was 35.4% (active).
In the case of `Cc1c(NS(=O)(=O)c2ccc(NC3CCCC3)c([N+](=O)[O-])c2)c(=O)n(-c2ccccc2)n1C`, the activation is reported as 12.5% (active).
Work on `COc1ccc(N2c3ccccc3CN(Cc3ccccc3)[C@@H](C)[C@H]2Cc2ccc(-c3ccccc3)cc2)cc1` yielded an activation of -1.66%.
For `O=S(=O)(NCCCN1CCOCC1)c1ccc(F)c(Cl)c1`, the activation was 14.3% (active).
In the case of `C[C@H](NC(=O)C1CCN(S(=O)(=O)c2ccccc2)CC1)C(=O)NCc1ccccc1`, the activation is reported as 10.2% (active).
For `COc1ccc(-n2ncc3c2CC(C)(C)CC3NC(=O)CCc2c(C)noc2C)cc1` (configuration not stated), the activation was -1.69%.
`O=C(CCc1n[nH]c(=O)[nH]c1=O)N/N=C/c1ccc(Br)o1` gave an activation of 3.17%.
In the case of `NC(=O)c1oc2ccccc2c1NC(=O)CS(=O)(=O)c1ccccc1`, the activation is reported as -0.61%.
`Cc1ccn(CC(=O)N2N=C(C(F)F)CC2(O)C(F)F)n1` (configuration not stated) showed an activation of -1.11%.
For `O=C(c1cc(S(=O)(=O)N2CCOCC2)ccc1Cl)N1CCOCC1`, the activation was 2.72%.
For `O=S(=O)(Cc1ccccc1)c1nc2ccccc2n1Cc1ccccn1`, the activation was -0.52%.
Compound `COc1cc2c(cc1CNC[C@H]1O[C@@H](n3cnc(C(N)=O)n3)[C@H](O)[C@@H]1O)OCO2` has an activation of 1.81%.
For `Brc1ccc(/C=N/N2CCN(C3c4ccccc4-c4ccccc43)CC2)s1`, the activation was 19.4% (active).
Compound `COc1ccc(C(CNC(=O)c2ccc(S(=O)(=O)Nc3ccccc3C)cc2)N2CCOCC2)cc1` (configuration not stated) has an activation of 0.05%.
`CC(=O)Oc1ccccc1C1=NN(C(C)=O)C(c2ccccc2)C1` (configuration not stated) gave an activation of 1.26%.
For `Cc1cc(C)c2nc3nc(C)cc(C)c3c(N)c2c1`, the activation was 13.6% (active).
With `Cc1cc(C)c(C#N)c(N2CCC(C(N)=O)CC2)n1` the activation was 14.3% (active).
For `Nc1nc(SCC(=O)Nc2ccc(Cl)c([N+](=O)[O-])c2)n[nH]1`, the activation was 9.76% (active).
With `CCC(O)C1CCN(Cc2cn(-c3ccc(OC)cc3)nc2-c2cccc(F)c2)CC1` (configuration not stated) the activation was 2.63%.
Compound `CCOc1ccc(C(=O)NCC(=O)N2CCN(c3ccc(C(F)(F)F)cn3)CC2)cc1` has an activation of 0.73%.
Work on `COc1cc2c(=O)n(C)c3ccccc3c2cc1OC` yielded an activation of -0.16%.
For `COc1ccc(CCNC(=O)COc2ccc3c(c2)OCO3)cc1`, the activation was -1.39%.
`O=C(CN1CCCCC1)Nc1ccccc1C(=O)NC1CC1` showed an activation of 2.49%.
Compound `CCOCCn1c(-c2ccccc2)nc2ccccc21` has an activation of 0.16%.
With `Cn1c(=O)c(=O)n(C)c2cc(S(=O)(=O)NCCN3CCN(c4ccccc4F)CC3)ccc21` the activation was -0.31%.
Work on `CCOC(=O)COc1ccc([N+](=O)[O-])cc1` yielded an activation of 0.43%.
`CCOc1c(OC)cccc1C(=O)NCC1(c2ccccc2)CCCC1` showed an activation of -2%.
With `Cc1nc(Nc2ccc3c(c2)OCCO3)c2nnn(Cc3ccccc3Cl)c2n1` the activation was 11.8% (active).
For `Cc1cccc(N2C(=O)CC(SC(N)=Nc3ccccc3)C2=O)c1` (configuration not stated), the activation was 11.1% (active).
With `Cc1cccc(NC(=O)c2cccc(C(F)(F)F)c2)c1` the activation was 0.86%.
For `O=C(CCC(=O)c1cccs1)NCc1ccccc1`, the activation was 9.7% (active).
In the case of `C=C1C(C(C)C)N(C)C2=NC(c3ccccc3)CC(=O)N12` (configuration not stated), the activation is reported as 11.5% (active).
For `Clc1ccc(Nc2ncnc3c2nnn3Cc2ccccc2)cc1`, the activation was -0.95%.
